Most compounds without a hit are left out; they make up all but 0.44% or so of the library.
TRb-SRC2 inh = inhibitors of human thyroid hormone receptor beta-SRC2 interaction. P10828. TRbeta-SRC2 peptide binding, fluorescence polarization; receptor liganded with 1 µM T3. Potency, µM (top dose mostly 106 µM), without a hit: at the highest dose activity change, negative = inhibition, most hits filed as inhibitors. 280,000 tested, 0.065% active. AID 1469;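 note: plate controls were bound peptide for no effect and peptide without receptor for full effect; nearly all actives have a fitted effect of over 50% in size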
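Human TRb ligand-binding domain (0.6 uM) is mixed with 20 nM Texas Red SRC2 peptide and 1 uM T3; after compound addition and 5 hr at ambient temperature, polarization is measured and normalized to unbound and bound controls.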
RGS12 GoLoco inh = inhibitors of human Gai1-RGS12 GoLoco interaction (red fluorophore); P63096; Gai1:RGS12 GoLoco peptide FP, rhodamine, 10 min; Potency, µM (doses to about 61.6 µM), without a hit: at the highest dose activity, negative = inhibition, usual class: inhibitors; 230,000 tested, 0.44% active; AID 880; active = well fitted inhibition curve with a large enough effect, not every such curve was filed as active; inactive = no such curve, though single readings can be large or run the other way; note: % is set by controls: 0 for no effect and ±100 for the full control effect; nearly all actives have a fitted effect of over 30% in size
ERG-DNA inh = ERG Ets/DNA interaction inhibition; P11308; fluorescence polarization, His-ERG Ets domain / labelled DNA; Potency, µM (titrated, usually from 76.9 µM), for the others: at the highest dose FP activity, negative = inhibition, hits mostly inhibitors; 370,000 tested, 0.028% active; AID 624246; active = well fitted inhibition curve with a large enough effect in the polarisation, with a control signal flat; inconclusive = small, poorly fitted or top-dose-only effect, or effect the other way, or a change in a side signal; inactive = no such curve, though single readings can be large or run the other way; the % refers to the polarisation;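 note: polarization taken with two DNA probes labelled with fluorescein and Texas red; % of control where 0% means no effect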
Target sequence (P11308 whole entry, looked up, the tested form may be a part): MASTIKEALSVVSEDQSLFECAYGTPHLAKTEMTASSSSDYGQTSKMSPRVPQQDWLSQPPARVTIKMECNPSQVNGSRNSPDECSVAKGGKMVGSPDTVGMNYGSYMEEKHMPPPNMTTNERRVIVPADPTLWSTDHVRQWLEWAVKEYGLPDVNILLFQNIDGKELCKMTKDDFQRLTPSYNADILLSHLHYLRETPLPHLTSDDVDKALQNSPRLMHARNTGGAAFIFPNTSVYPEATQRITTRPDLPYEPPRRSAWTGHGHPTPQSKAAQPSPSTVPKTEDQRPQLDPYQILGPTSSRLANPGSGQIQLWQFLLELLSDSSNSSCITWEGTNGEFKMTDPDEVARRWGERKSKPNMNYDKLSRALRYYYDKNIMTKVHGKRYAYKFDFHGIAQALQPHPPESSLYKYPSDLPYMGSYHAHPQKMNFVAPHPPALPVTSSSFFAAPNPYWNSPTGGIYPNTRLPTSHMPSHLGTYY
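His-tagged ERG Ets domain (1 uM in the protein solution; 300mM KCl, 50mM Tris-HCl, 1mM EDTA, 1mM DTT, pH 7.5) received compound, then a probe mix of 5 nM fluorescein-DNA and 100nM Texas-615-DNA. Fluorescence polarization was read for both dyes.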
Apoferritin bind = candidate novel general anesthetic via apoferritin binding; P02791; apoferritin/1-aminoanthracene competitive binding, fluorescence; Potency, µM (doses to about 77.5 µM), for inactives: top-dose activity change, negative = displacement, hits mostly inhibitors; 350,000 tested, 0.074% active; AID 485281; note: % is set by controls: 0 for no effect and ±100 for the full control effect; nearly all actives have a fitted effect of over 20% in size
Target sequence (P02791 2-175 limits assumed): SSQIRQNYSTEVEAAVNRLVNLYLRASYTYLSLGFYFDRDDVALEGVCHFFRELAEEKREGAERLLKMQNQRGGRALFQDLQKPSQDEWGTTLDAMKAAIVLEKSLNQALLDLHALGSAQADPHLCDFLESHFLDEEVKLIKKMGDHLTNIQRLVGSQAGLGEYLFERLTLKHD
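In PBS, apoferritin at 10 uM is loaded with 1-AMA from a 50% saturated solution. After 10 min of compound exposure at ambient temperature, reduced 535 nm fluorescence indicates probe displacement.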
TexasRed fluor = counter-screen for TRb-SRC2 inhibitors: fluorescence interference; TRb/SRC2 Texas Red total fluorescence interference; Potency, µM (highest dose often 106 µM), for the others: top-dose fluorescence change, negative = quenching; 280,000 tested, 0.29% active; AID 1479; active = well fitted curve in either direction with a large enough effect; inconclusive = small, poorly fitted or top-dose-only effect; note: % is set by controls: 0 for no effect and ±100 for the full control effect
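Human TRβ ligand-binding domain (0.6 uM) and Texas Red SRC2 peptide (20 nM) in Tris buffer with 1 uM T3 and 5% DMSO were incubated with pinned compound for 5 hr at ambient temperature. Total fluorescence was computed as S + 2P (555/632 nm).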
* hit, by the source's call; i = inactive; ? = inconclusive; · = no result shown; ! = not confirmed by another sample; [ ] = dose if it differs, or a comment. Unless noted, calls come from the whole dose curve; as a rule, active = well fitted curve in the direction sought with a large enough effect; inconclusive = small, poorly fitted or top-dose-only effect, or another doubt; inactive = no such curve, though single readings can be large; an effect the other way counts as inactive or inconclusive. Potency is the fitted concentration of half-maximal effect.

SMILES	TRb-SRC2 inh	RGS12 GoLoco inh	ERG-DNA inh	Apoferritin bind	TexasRed fluor
O=C(N/N=C/c1ccc(-c2ccc(S(=O)(=O)Nc3ncccn3)cc2)o1)c1cc2ccccc2cc1O	?	25%	13%	-1%	16µM*[quencher]
CN1CCc2c(sc3c2C(=O)NC(c2cccs2)N3)C1 (centres undefined)	?	31%	·	-4%	45µM*[fluorescent]
CC(=O)OCC[n+]1c(C)n(-c2ccccc2)c2ccc(Cl)cc21	-2%	8.9µM*	6%	-6%	1%
O[C@@H](c1cc(C(F)(F)F)nc2c(Cl)cc(Cl)cc12)C1CCCCN1 (some centres undefined)	·	-1%[14.2 µM]	·	·	·
NCCCCCCCCCCC(=O)O	-3%[201 µM]	·	·	·	-4%[201 µM]
O=C1OC2(c3cc(I)c(O)c(I)c3Oc3c2cc(I)c(O)c3I)c2c(Cl)c(Cl)c(Cl)c(Cl)c21	25µM*	·	·	?	7.1µM*[fluorescent]
CCCn1cc(S(=O)(=O)c2cc(C)ccc2C)c(=O)c2cc(F)c(N3CCOCC3)cc21	?	·	2%	40%	25µM*[quencher]
CCCCC(CC)COC(C)=O (centres undefined)	6%[201 µM]	·	·	·	-2%[201 µM]
O=C1c2ccccc2-c2onc3ccc(N4CCCC4)c1c23	40µM*	-200%	18µM*	?	45µM*[fluorescent]
CC(C)C[C@H](NC(=O)[C@H](Cc1ccccc1)NC(=O)CNC(=O)[C@H](CCC(=O)O)NC(=O)[C@H](CCCNC(=N)N)NC(=O)[C@H](C)NC(=O)[C@H](C)NC(=O)[C@@H](N)CC(=O)O)C(=O)N[C@@H](CC(=O)O)C(=O)N[C@H](C(=O)N[C@@H](CC(C)C)C(=O)N[C@H](C(=O)N[C@H](C(=O)N[C@@H](CC(C)C)C(=O)N[C@@H](Cc1cnc[nH]1)C(=O)N[C@@H](CCCNC(=N)N)C(=O)N[C@@H](C)C(=O)NCC(=O)N[C@@H](C)C(=O)N[C@@H](CCCNC(=N)N)C(=O)O)C(C)C)C(C)C)[C@@H](C)O	2%	·	·	-4%	0%
COc1ccc(OC)c(-c2c3cc(O)c(=O)cc-3oc3cc(O)c(O)cc23)c1	25µM*	10µM*	i	112%	45µM*[fluorescent]
CC(=O)Nc1ccc(NC(C)=O)s1	-17%	-2%	8%	2%	-1%
COc1ccc(OC)c(OC)c1	6%[201 µM]	·	·	·	-2%[201 µM]
Cc1ccc(NC(=O)/C(C#N)=C(\N)C(Cl)(Cl)Cl)nc1	-1%	3.5µM*	?	-11%	2%
COc1ccc2c(c1)CCc1c(C(=O)Nc3c(C)nn(Cc4ccccc4C)c3C)noc1-2	-1%	·	5%	-5%	-22%
Cc1cc(SCC(=O)N/N=C/c2ccc(O)c(O)c2O)c(C)cc1Br	-3%	5%	-29%	32µM*	-6%
CCCNC(=O)Cn1sc2nc(C)cc(C)c2c1=O	-2%	7.9µM*	-5%	-5%	0%
CCCCSC(=O)Nc1ccccc1	2%	-4%	-10%	13µM*	-3%
Cn1cc(/C=C2\SC(=S)N(NC(=O)c3cccc(Cl)c3)C2=O)c2ccccc21	-4%	-42%	38%	-1%	4%
CCc1ccc(CNc2ccc(O)cc2)cc1	-13%	14µM*	-9%	1%	0%
Cn1c(SCC(=O)N2CCCC2)nnc1-c1ccc(S(=O)(=O)N2CCCC2)cc1	-7%	12%	-8%	-8%	1%
C1=C/CC/C=C/CC/C=C/CC/1	-12%[201 µM]	·	·	·	-4%[201 µM]
O=C(NC(NC(=S)Nc1ccc(F)c([N+](=O)[O-])c1)C(Cl)(Cl)Cl)C(c1ccccc1)c1ccccc1 (centres undefined)	6%	·	·	-11%	?
CC(C)Cc1c(C(=O)O)c(C(F)F)nc(C(F)(F)F)c1C1=NCCS1	0%[201 µM]	·	·	·	-2%[201 µM]
Cc1cc(S(=O)(=O)NCCc2ccccc2)c(C)s1	7%	-3%	-2%	8.9µM*	4%
SMILES	TRb-SRC2 inh	RGS12 GoLoco inh	ERG-DNA inh	Apoferritin bind	TexasRed fluor
NC(N)=NC[C@@H]1COC2(CCCCC2)O1	-4%[53 µM]	6%[21.6 µM]	·	-3%[29.3 µM]	-1%[53 µM]
CCOc1cc(CNc2ccc(O)cc2)ccc1OCc1ccc(Cl)cc1Cl	28µM*	-29%	?	-15%	19%
COc1ccc(OC)c(C2SCCN2S(C)(=O)=O)c1 (centres undefined)	-3%	8%	1%	-1%	-1%
O=C(NCC(c1cccnc1)N1CCN(Cc2ccccc2)CC1)C(=O)Nc1cccc(F)c1 (centres undefined)	-14%	·	-10%	56%	0.25µM*[quencher]
O=C1CCC(C2CCCCC2)CC1	2%[201 µM]	·	·	·	0%[201 µM]
O=C(O)[C@@H]1[C@@H](C(=O)O)[C@@]23CCCC2=C2CC[C@@]3(C(=O)O)[C@@]3(C(=O)O)C[C@@]213	·	5%[14.2 µM]	·	·	·
O=S(=O)(O)c1cc(S(=O)(=O)O)c2c(N=Nc3ccccc3)c(O)ccc2c1	0%[201 µM]	·	·	·	-14%[201 µM]
Cc1cc(NC(=O)Cn2nnc3sc4c(c3c2=O)CCC(C(C)(C)C)C4)no1 (centres undefined)	11%	·	9%	13µM*	0%
Cc1cc2ccccc2n1CCNC(=O)c1ccc(Br)o1	-2%	22µM*	32µM*	-13%	13%
c1ccc2c(c1)ccc1ccccc12	0%[201 µM]	-5%	2%	·	1%[201 µM]
Cc1[nH]c2ccccc2c1/C=C/c1cc[n+](C)cc1	-1%	2.8µM*	6%	-5%	-7%
CC(C)C[C@H](NC(=O)[C@H](CCCCN)NC(=O)CNC(=O)[C@H](CC(C)C)NC(=O)[C@@H](N)C(C)C)C(=O)N[C@@H](CO)C(=O)N[C@@H](CCC(N)=O)C(=O)N[C@@H](CCC(=O)O)C(=O)N[C@@H](CC(C)C)C(=O)N[C@@H](Cc1cnc[nH]1)C(=O)N[C@@H](CCCCN)C(=O)N[C@@H](CC(C)C)C(=O)N[C@@H](CCC(N)=O)C(=O)N[C@H](C(=O)N[C@@H](Cc1ccc(O)cc1)C(=O)N1CCC[C@H]1C(=O)N[C@@H](CCCNC(=N)N)C(=O)N[C@H](C(=O)N[C@@H](CC(N)=O)C(=O)N[C@H](C(=O)NCC(=O)N[C@@H](CO)C(=O)NCC(=O)N[C@H](C(=O)N1CCC[C@H]1C(N)=O)[C@@H](C)O)[C@@H](C)O)[C@@H](C)O)[C@@H](C)O	-4%	·	·	-1%	0%
Cn1c(=O)cc2c3c(c(N4CCCCC4)ccc31)C(=O)c1ccccc1-2	?	16µM*	?	-4%	?
O=C(CSc1nnc(-c2ccco2)c(-c2ccco2)n1)Nc1ccccc1	-6%	6%	6%	-19%	45µM*[quencher]
COc1ccc(NC(=O)c2ccco2)cc1NC(=O)c1ccc(C)cc1	8%	-8%	-12%	-23%	-2%
O=C1c2ccccc2-c2onc3c(Oc4ccccc4)cc(O)c1c23	-12%	113%	·	-14%	35µM*[fluorescent]
Cc1cccn2c(=O)c(/C=C(\C#N)C(=O)NC3CCS(=O)(=O)C3)c(N3CCC(C(N)=O)CC3)nc12 (centres undefined)	-20%[53 µM]	0%	0%	76%	0.0003µM*[quencher]
COc1cc2c(cc1OC)CN(C(=O)Nc1ccccc1Cl)CC2	·	·	0%	-3%	·
O=C(NCC(c1cccnc1)N1CCN(Cc2ccccc2)CC1)C(=O)Nc1ccc(F)cc1 (centres undefined)	-8%	·	19%	-2%	5%
C=CCSc1nnc(NC(=O)C2CSC3(C)CCC(=O)N23)s1 (centres undefined)	·	·	5%	·	·
Cc1onc(-c2ccccc2Cl)c1C(=O)NCCn1c(C)cc2ccccc21	·	·	32µM*	-16%	·
CCCCn1cc(S(=O)(=O)c2ccc(Cl)cc2)c(=O)c2cc(F)c(N3CCCC(C)C3)cc21 (centres undefined)	-15%	·	3%	52%	100µM*[quencher]
CN(C(=S)Nc1ccc(Oc2ccccc2)cc1)c1ccc(O)cc1	4%	-36%	-12%	11%	-1%
COc1ccc(C)cc1S(=O)(=O)Nc1cccc(-c2ccc(N3CCC(C)CC3)nn2)c1	3%	·	2%	-12%	-2%
O=c1n(Cc2ccccc2)nc2n1-c1ccccc1OC2	-3%	·	-1%	?	10µM*[quencher]
